# Screening data deposited in PubChem by Broad Institute.
# This is a sample that favours compounds with a hit; in the whole collection about 7.8% have one here.
# Hedgehog inh: Sonic Hedgehog pathway inhibition; Shh-LIGHT2 Gli-luciferase reporter, 30 h; actives 2.1% (n = 22,000); AID 2313; inhibition, % (concentration not given with the values);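 active = mean inhibition across valid replicates above about 65%, limit read from the data; inconclusive = mean under the limit, yet half or more replicates past it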;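 also: pathway switched on by Shh-conditioned medium diluted 1 in 25 in low serum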
# MITF inhib: blocks MITF activity. TRPM1 promoter luciferase, luminescence, 24 h. inhibition, % (test concentration not listed). actives 0.28% (n = 37,000); in the data active = inhibition above about 85%; inconclusive = no clear call, values can overlap the other calls; inactive = below about 68%;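 also: human melanocyte line stably carrying TRPM1 promoter luciferase reporter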
# NOMO-1 viab: STK33 inhibitor candidate reducing NOMO-1 cell viability | actives 7.5% (n = 37,000) | NOMO-1 AML viability, CellTiter-Glo luminescence, 72 h | AID 2330 | inhibition, % (concentration not given with the values); in the data active = inhibition above about 80%; inconclusive = no clear call, values can overlap the other calls
# * = called active by the depositor; ? = inconclusive; / = no result given; ! = repeats disagree.
SMILES,Hedgehog inh,MITF inhib,NOMO-1 viab
O=CN/C=C\c1ccc(O)cc1,-1,7,31
Cc1ccc(NC(=O)CC(c2ccccc2)c2ccccc2)cc1C,/,8,41
Cc1ccc(S(=O)(=O)Nc2cccc3c2O[C@@H](CN(C)Cc2ccc(C(F)(F)F)cc2)[C@@H](C)CN([C@H](C)CO)C3=O)cc1,13,22,90*
NC(=NC(=O)c1cnccc1C(F)(F)F)c1ccccn1,-18,2,-17
CC(=O)C1C(=O)[C@@H]2[C@H]3c4c[nH]c5cccc(c45)C[C@H]3C(C)(C)N2C1=O (stereo partly specified),77*,9,131*
C[C@H](CO)N1C[C@H](C)[C@@H](CN(C)Cc2ccc3c(c2)OCO3)Oc2c(NC(=O)Nc3ccc(F)cc3)cccc2C1=O,-44,-6,72
COc1cccc2cc(C(=O)C3C(=O)C(=O)N(CCc4ccccc4)C3c3cccnc3)oc12 (stereo unspecified),/,-3,-8
COc1ccc(S(=O)(=O)Nc2c(C)nc3nc[nH]n3c2=O)cc1,/,-3,33
COc1ccc(-n2c(SCC(=O)Nc3ccccc3C)nc3ccccc3c2=O)cc1,/,6,12
CCOC(=O)COc1ccc(-c2nc3c([nH]2)c(=O)n(C)c(=O)n3C)cc1OC,/,-14,149*
C[C@@H]1CN([C@@H](C)CO)C(=O)c2cccc(NC(=O)C3CCCCC3)c2O[C@@H]1CN(C)Cc1ccc(-c2ccccc2)cc1,6,10,77
Cc1ccc(S(=O)(=O)Nc2ccc3c(c2)CC(=O)N([C@H](C)CO)C[C@@H](C)[C@H](CN(C)Cc2ccc(Oc4ccccc4)cc2)O3)cc1,-22,14,?
COc1ccc(Cn2c(-c3nonc3NC(C)=O)nc3ccccc32)cc1,/,13,45
N#C/C(=C\Nc1cccc(Cl)c1)S(=O)(=O)c1ccc(Cl)cc1,?,31,84*
COc1ccc(S(=O)(=O)Nc2cccc3c2O[C@H](CN(C)Cc2ccc(C(=O)Nc4ccccc4N)cc2)[C@@H](C)CN([C@@H](C)CO)C3=O)cc1,/,41,129*
CC(C)NC(=O)Nc1ccc2c(c1)CC(=O)N([C@H](C)CO)C[C@@H](C)[C@@H](CN(C)CC1CCCCC1)O2,54,-8,8
COC(=O)COc1ccc(C2NC(=S)NC(C)=C2C(=O)OC)cc1 (stereo unspecified),/,-7,89*
O=C1c2cccc3cccc(c23)C(=O)N1CCCSc1nnc(-c2ccncc2)n1-c1ccccc1,/,43,30
Cc1cc2nn(-c3cccc4ccccc34)nc2cc1NC(=O)COc1ccc([N+](=O)[O-])cc1,/,29,29
Cc1ccc(NC(=O)CNC(=O)c2ccc([N+](=O)[O-])cc2)cc1,/,-4,0
N#CC(=C1SCCCS1)S(=O)(=O)c1cccs1,18,-13,23
O=C1C(SCCO)=C(SCCO)C(=O)c2ccccc21,104*,103*,114*
CC(C)(C)c1ccc(-c2nnc(SCC(=O)Nc3ccccc3)n2-c2ccccc2)cc1,/,6,113*
Cc1sc(NC(=O)c2cc(-c3cccnc3)nc3ccccc23)c(C(=O)NC2CCCCC2)c1C,/,9,98*
C[C@@H]1CCCCO[C@@H](CN(C)C(=O)Nc2ccc(C(F)(F)F)cc2)[C@@H](C)CN([C@H](C)CO)C(=O)c2cc(NC(=O)Nc3ccc4c(c3)OCO4)ccc2O1,/,-9,58
SMILES,Hedgehog inh,MITF inhib,NOMO-1 viab
C[C@H]1CN([C@@H](C)CO)C(=O)Cc2cc(NC(=O)CCC(F)(F)F)ccc2O[C@H]1CN(C)Cc1ccc(C(=O)Nc2ccccc2N)cc1,/,15,139*
COc1ccc(NC(=O)Nc2ccc3c(c2)C(=O)N([C@H](C)CO)C[C@@H](C)[C@@H](CN(C)Cc2ccc(Oc4ccccc4)cc2)O3)cc1,96*,-7,122*
COc1ccc(C(NC(=O)c2ccccc2)c2ccc3cccnc3c2O)c(OC)c1 (stereo unspecified),/,?,109*
C[C@H](CO)N1C[C@H](C)[C@H](CN(C)Cc2ccc(C(F)(F)F)cc2)Oc2c(NC(=O)Nc3cccc4ccccc34)cccc2C1=O,-12,55,112*
CC1(C)N=C(NS(=O)(=O)c2cc(C(F)(F)F)cc(C(F)(F)F)c2)N(c2ccccc2)O1,101*,49,14
CC(C)NC(=O)Nc1ccc2c(c1)CC(=O)N([C@H](C)CO)C[C@H](C)[C@H](CN(C)CC1CCCCC1)O2,-14,-11,35
C[C@H]1CN([C@@H](C)CO)C(=O)c2cccc(NC(=O)Nc3ccccc3)c2O[C@H]1CN(C)Cc1ccc2c(c1)OCO2,-19,-6,21
COc1ccc(CN(C)C[C@@H]2Oc3ccc(NS(=O)(=O)c4ccc(Cl)cc4)cc3CC(=O)N([C@@H](C)CO)C[C@@H]2C)cc1,/,-2,9
Cc1ccc(CC(c2nc3ccccc3[nH]2)C(C)c2nc3ccccc3[nH]2)cc1 (stereo unspecified),/,63,91*
C[C@@H]1CN([C@H](C)CO)C(=O)c2cccc(NC(=O)c3nc4ccccc4s3)c2O[C@H]1CN(C)Cc1ccc(C(=O)Nc2ccccc2N)cc1,/,40,120*
CCN(CC)C(=O)C(c1ccccc1)c1ccccc1,-3,-10,25
CCCCC[C@H](CC(=O)NO)C(=O)N[C@H](C(=O)N1CCC[C@H]1CO)C(C)C,-8,20,107*
C[C@@H]1CN([C@@H](C)CO)C(=O)c2cccc(NC(=O)c3cnccn3)c2O[C@@H]1CN(C)Cc1ccc(Cl)c(Cl)c1,12,-21,10
COc1ccc(S(=O)(=O)Nc2ccc3c(c2)CC(=O)N([C@@H](C)CO)C[C@@H](C)[C@@H](CN(C)CC2CC2)O3)cc1,/,-8,7
O=C(CSc1n[nH]c(-c2ccc(Cl)cc2)n1)c1ccc(Br)cc1,/,1,30
O=C(/C=C/c1ccc(Cl)cc1)Nc1cccc(Cl)c1,?,39,120*
COc1ccc2c(c1)c(=O)oc1cc(OC(C)C)ccc12,-150,9,35
O=S(=O)(NCc1cccnc1)c1ccc(C2CCCCC2)cc1,/,74,55
COc1cccc([C@H]2C(C#N)=C(N)C(C#N)(C#N)C3=CCC(C)C[C@@H]32)c1 (stereo partly specified),-3,50,127*
CC(=O)Nc1ccc(NC(=O)Cn2cc([N+](=O)[O-])cn2)cc1,/,-31,-9
COc1ccc(C(=O)Nc2ccccc2C(=O)OCc2cccc([N+](=O)[O-])c2)cc1,/,7,36
CCOc1nc(NCCO)nc(Nc2ccc(OC)cc2OC)n1,/,-3,-24
COc1ccc2c(c1)CCC1C2CCC2(C)C1C[C@@H](O)C2O (stereo partly specified),19,-24,4
O=C(/C=N/O)Nc1cc(C(F)(F)F)cc(C(F)(F)F)c1,69*,24,116*
C[C@@H]1CCCCO[C@H](CN(C)Cc2ccc3c(c2)OCO3)[C@@H](C)CN([C@H](C)CO)C(=O)c2cc(NC(=O)Nc3ccc4c(c3)OCO4)ccc2O1,/,-4,33
COc1ccc(CN(C)C[C@@H]2Oc3ccc(NS(=O)(=O)c4ccc(OC)cc4)cc3CC(=O)N([C@H](C)CO)C[C@H]2C)cc1,3,5,11
CC(=O)O[C@@H]1CC[C@@]2(C)C(C[C@@H](OC(C)=O)[C@@]3(C)C4=CC(=O)O[C@@H](c5ccoc5)[C@]4(C)CCC23)C1(C)C (stereo partly specified),11,15,66
Cc1ccc(C(=O)Oc2cc(C)cc(OC(=O)c3ccc(C)cc3)c2)cc1,1,-3,22
CCn1c(SCC(=O)Nc2c(Cl)cc(Cl)cc2Cl)nnc1-c1ccccc1F,/,-4,-10
